# ADAM17 inh – inhibits human ADAM17; P78536; recombinant ADAM17, EDANS/DABCYL FRET peptide cleavage; inhibition, % at 6.95 µM; 370,000 compounds, 0.83% hits; AID 720648;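 active means inhibition above the mean of compounds lying between control limits plus 3 SD, set per campaign, cut at about 8.5% in these data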;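 further: 0% = DMSO-only wells as the low control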
# KLK7 zymogen act – activators of human kallikrein-7 zymogen. activation, % at 7 µM. P49862. purified proKLK7, EDANS-DABCYL substrate fluorescence; 100% is mature enzyme control, 0% vehicle. 370,000 compounds, 0.9% hits;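 active means activation above the mean of all tested compounds plus 3 SD, computed per campaign excluding outliers beyond control limits, cut at about 13% in these data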
# PLC-beta3 inh – PLC-beta3 (human) inhibition, primary screen; inhibition, % at 12.2 µM; Q01970; 370,000 compounds, 0.18% hits; Purified PLC-beta3, fluorogenic substrate, fluorescence; AID 720704; in the data active means inhibition above about 11%;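 further: 0% = median of compound wells on plate and 100% = full blocker control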
# PLC-gamma1 inh – PLC-gamma1 (human) inhibition, primary screen | P19174 | purified PLC-gamma1, fluorogenic substrate, fluorescence | inhibition, % at 12.2 µM | 370,000 compounds, 0.84% hits | AID 720700; in the data active means inhibition above about 9.5%
# Target sequence (P19174 whole entry, looked up): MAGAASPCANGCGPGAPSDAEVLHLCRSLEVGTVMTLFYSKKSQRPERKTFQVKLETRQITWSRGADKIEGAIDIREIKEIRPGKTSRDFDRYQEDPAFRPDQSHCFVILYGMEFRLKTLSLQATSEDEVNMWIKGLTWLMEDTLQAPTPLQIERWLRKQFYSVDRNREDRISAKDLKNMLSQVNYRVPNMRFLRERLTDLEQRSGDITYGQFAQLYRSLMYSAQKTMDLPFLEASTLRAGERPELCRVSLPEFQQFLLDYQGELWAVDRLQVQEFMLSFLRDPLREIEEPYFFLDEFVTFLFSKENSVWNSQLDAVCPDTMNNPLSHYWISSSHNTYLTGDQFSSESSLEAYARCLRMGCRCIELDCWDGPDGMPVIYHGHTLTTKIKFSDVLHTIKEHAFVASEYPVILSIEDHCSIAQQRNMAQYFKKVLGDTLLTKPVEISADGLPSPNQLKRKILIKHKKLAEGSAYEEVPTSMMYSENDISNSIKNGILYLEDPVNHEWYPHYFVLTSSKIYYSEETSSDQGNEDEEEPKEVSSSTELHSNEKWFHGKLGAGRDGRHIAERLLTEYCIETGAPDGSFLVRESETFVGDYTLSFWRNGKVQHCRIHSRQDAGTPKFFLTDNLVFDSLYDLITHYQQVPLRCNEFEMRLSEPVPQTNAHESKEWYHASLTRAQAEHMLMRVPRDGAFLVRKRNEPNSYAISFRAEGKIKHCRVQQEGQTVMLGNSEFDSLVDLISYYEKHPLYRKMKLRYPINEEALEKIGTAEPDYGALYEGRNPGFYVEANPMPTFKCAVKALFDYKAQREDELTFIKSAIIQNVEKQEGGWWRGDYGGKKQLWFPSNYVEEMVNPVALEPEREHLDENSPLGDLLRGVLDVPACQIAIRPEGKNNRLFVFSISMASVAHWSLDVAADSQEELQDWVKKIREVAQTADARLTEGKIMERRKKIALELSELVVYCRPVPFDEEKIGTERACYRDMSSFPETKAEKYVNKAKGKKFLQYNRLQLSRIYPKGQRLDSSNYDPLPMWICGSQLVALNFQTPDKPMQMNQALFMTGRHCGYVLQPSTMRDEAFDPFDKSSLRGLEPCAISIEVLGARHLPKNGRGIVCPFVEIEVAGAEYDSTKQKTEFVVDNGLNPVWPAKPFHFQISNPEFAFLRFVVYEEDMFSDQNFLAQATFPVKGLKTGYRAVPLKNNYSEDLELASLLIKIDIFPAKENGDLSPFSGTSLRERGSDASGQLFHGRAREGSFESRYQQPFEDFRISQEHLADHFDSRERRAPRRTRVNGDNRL
# HGIII-sPLA2 inh – Blocks human group III sPLA2 activity; 370,000 compounds, 0.56% hits; inhibition, % at 12.2 µM; AID 743126; QFRET BODIPY PC-A2 liposome hydrolysis, fluorescence;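 active means inhibition above mean plus 3 SD of compounds lying within the high and low control bounds, cut at about 19% in these data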;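 further: 0% = median of test compound wells and 100% = no enzyme DMSO wells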
# ADAM10 inh – inhibitors of human ADAM10; O14672; recombinant ADAM10, EDANS/DABCYL FRET peptide cleavage, 3 h; inhibition, % at 7 µM; 370,000 compounds, 0.62% hits;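 active means inhibition above a per-campaign cutoff equal to the mean of compounds falling between control-based bounds plus 3 SD, cut at about 20% in these data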;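 further: 0% = DMSO wells while the 100% control is not disclosed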
# proKLK7 act conf – proKLK7 activation, confirmation | shares compounds with KLK7 zymogen act | 3,200 compounds, 68% hits | activation, % at 7 µM | purified proKLK7, EDANS-DABCYL substrate fluorescence; scaled: vehicle 0, mature enzyme 100;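 active means activation, as change over the incubation, above the mean of all tested compounds plus 3 SD, cut at about 13% in these data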
# EDANS-DABCYL int – counter-screen for kallikrein-7 activators: EDANS-DABCYL optical interference; 3,200 compounds, 80% hits; activation, % at 7 µM; EDANS-DABCYL substrate fluorescence interference, no enzyme, 4 h; solvent 0%, active enzyme control 100%; shares compounds with KLK7 zymogen act;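 active means activation above the all-compound mean plus 3 SD, ignoring values outside control-based bounds, cut at about 4.8% in these data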;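 further: value is the 4 h activation minus the activation read at time zero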
# K7 EDANS ctr – EDANS fluorescence interference in dose response, no enzyme. 250 compounds, 20% hits. EDANS-DABCYL peptide fluorescence interference. EC50, µM. shares compounds with KLK7 zymogen act;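 active means compounds that raise the fluorescence signal in this interference counterscreen, with EC50 at or below 10 µM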;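 further: intact quenched peptide substrate alone read at 355 nm excitation and 520 nm emission; signal is fluorescence gain from T0 to T4 after four hours at room temperature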
# * marks the source's active call; other numbers are inactive results; i = inactive; x = not tested or not shown. Rows were chosen to be rich in hits. Some 3.4% of all compounds tested hit in one or more screens of this group.
SMILES,ADAM17 inh,KLK7 zymogen act,PLC-beta3 inh,PLC-gamma1 inh,HGIII-sPLA2 inh,ADAM10 inh,proKLK7 act conf,EDANS-DABCYL int,others
COC(=O)[C@]12C[C@H](CC(=O)NCc3cccs3)C(=O)N(Cc3ccc4c(c3)OCO4)C1=C[C@H](COCc1ccccc1)O[C@@H]2C,1.4,0.5,0.2,-0.5,-5.6,8.9,x,x,
O=C1[C@H]2C(c3ccccc3)=NN(c3ccccc3)[C@H]2C(=O)N1c1ccccc1,-58.1,22.4*,-240.9,-148.1,-3.9,-249.4,-364.0,-297.4,
COCCCNC(=O)C[C@H]1C[C@H](C(=O)N2CCOCC2)[C@@]2(CCC3CCCC3)c3[nH]c4cc(-c5ccco5)ccc4c3CCN2C1=O,-96.0,23.2*,i,-373.7,-15.8,-391.2,12.6*,17.6*,
CC(=O)Nc1ccc(C(=O)N2CCCCC2c2cc(C(=O)Nc3cccc4c3CCCC4)no2)cc1 (stereo not drawn),2.8,0.7,-0.2,2.3,-15.8,-7.6,x,x,
Nc1cc2nn(-c3ccccc3)nc2cc1Cl,-181.6,20.6*,i,-456.7,-24.5,i,-50.4,-39.4,
COc1ccc(-c2cc(C(=O)NCCCN3CCCC3=O)c3ccccc3n2)cc1,-357.3,34.6*,i,i,3.1,i,29.1*,31.3*,
Cc1cccc2c(C(=O)O)c3cccc(C)c3nc12,-348.9,28.0*,-347.7,-246.3,-4.7,i,49.1*,41.7*,K7 EDANS ctr=>69.5
CCCNC(=O)OC1CC2CC1[C@H]1CCCCN1C2=O (stereo partly drawn),-4.0,45.5*,-0.9,5.9,17.4,-5.1,1.0,0.0,
CC1(C)Cc2c(c(N3CCOCC3)nc3sc(-c4ccc(C(=O)O)o4)c(N)c23)CO1,-51.1,46.1*,i,i,-0.8,-144.3,22.1*,22.9*,
Cc1ccc(-c2cc(C(=O)NCC3(N(C)C)CCCCC3)c3ccccc3n2)o1,-210.8,72.5*,i,i,4.0,i,20.7*,46.2*,
COC(=O)CN1C(=S)N(c2ccc(F)cc2)C(=O)C1CC(=O)Nc1ccc(F)cc1 (stereo not drawn),-4.0,0.0,-4.6,5.9,-30.5,1.3,x,x,
CCOC(=O)c1cnn(Cc2ccccc2)c1N,2.0,-0.4,3.4,0.0,-0.3,8.5,x,x,
Cc1cc(Br)cn2c(Cc3ccccc3C(F)(F)F)c(-c3ccco3)nc12,-3.7,1.3,-11.8,-12.2,10.3,-15.4,x,x,
CN1Cc2c(N3CCOCC3)nc3sc(C#N)c(N)c3c2CC1(C)C,-329.6,16.7*,i,i,-6.0,i,67.8*,70.0*,
CCc1c(Cc2cccc(F)c2)ncn1CCc1ccccc1OC,-1.6,0.1,3.9,1.3,-5.3,-1.6,x,x,
COCC(=O)Nc1cc(C)cn(Cc2cccc(C(F)(F)F)c2)c1=O,-3.5,-1.2,-2.2,-5.7,11.6,-9.7,x,x,
Cc1cccc(NC(=S)NNC(=S)NC2CCCCC2)c1C,-0.8,27.6*,-2.3,1.2,2.3,1.0,1.4,-0.8,
COc1ccc(-c2nn(-c3ccccc3)cc2C(=O)N2CCN(C(=O)c3ccco3)CC2)cc1,0.8,0.1,4.4,0.1,-1.7,-3.5,x,x,
Cc1ccc(C)c(N2N=C(C(=O)Nc3ccc(S(=O)(=O)N4CCCC4)cc3)CCC2=O)c1,0.5,0.6,-3.5,3.3,-12.6,5.2,x,x,
CC(C)c1ccc2[nH]c3c(c2c1)CCCC3=O,-118.5,14.3*,i,-322.3,-9.2,-368.6,-4.5,-3.5,
CCc1ccc2nc3nc(C)cc(C)c3c(N)c2c1,-225.3,32.2*,-459.6,-499.5,8.5,i,32.4*,40.3*,
NC(=O)COC(=O)c1cc(-c2ccco2)nc2ccccc12,-223.2,161.2*,i,i,7.9,i,63.1*,72.2*,
O=C1Nc2ccc(S(=O)(=O)NCC3CCCO3)c3cccc1c23 (stereo not drawn),-385.8,48.0*,i,i,3.5,i,66.3*,73.8*,
NC(=O)C1CCN(c2ncccc2[N+](=O)[O-])CC1,-4.3,0.6,-5.3,1.0,2.6,1.6,x,x,
CC(C)=CCN1C(=O)[C@]2(OCCC=C[C@H]2C)c2c(Br)cccc21,4.8,-0.1,6.4,5.5,5.4,3.0,x,x,
SMILES,ADAM17 inh,KLK7 zymogen act,PLC-beta3 inh,PLC-gamma1 inh,HGIII-sPLA2 inh,ADAM10 inh,proKLK7 act conf,EDANS-DABCYL int,others
CC1CC(C(=O)Nc2ccccc2)C(=O)O1 (stereo not drawn),-1.5,0.5,-3.8,2.2,-9.6,2.9,x,x,
COc1ccc(NC(=O)CN2C(=O)c3cccc4cccc2c34)c(OC)c1,-27.4,304.2*,-69.8,-58.1,-7.9,-92.3,59.1*,67.1*,
CCN1CCSc2ccc(C(=O)NCc3ccccc3C)cc21,-433.8,20.0*,i,i,0.1,i,-21.3,-25.3,
CN1CCSc2ccc(C(=O)NCc3ccccc3F)cc21,-380.1,29.3*,i,i,6.9,i,30.6*,13.4*,K7 EDANS ctr=>69.5
O=C(Nc1nn[nH]n1)c1cccc([N+](=O)[O-])c1,-0.3,-0.2,-1.9,3.0,6.0,2.5,x,x,
O=C(NCCCN1CCOCC1)c1cc(-c2ccco2)nc2ccccc12,-425.4,62.5*,i,i,0.7,i,17.7*,30.2*,
COc1ccccc1-c1nnc(N(C)C(=O)C2CCCO2)s1 (stereo not drawn),-36.5,17.8*,-8.4,-5.1,-3.7,-119.1,26.3*,26.2*,
COCCn1ccc2c(OCC(=O)Nc3ccccc3OC)cccc2c1=O,-5.9,-0.5,-2.8,4.2,-4.3,-27.7,x,x,
CNS(=O)(=O)c1ccc2c3c(cccc13)C(=O)N2C,-144.3,34.8*,i,i,-2.0,-371.1,54.7*,66.5*,
CS(=O)(=O)c1ccc(-c2cccc(NC(=O)c3ccco3)c2)nn1,-3.3,-0.3,-3.6,0.8,0.2,-2.1,x,x,
Cc1cc(O)cc(=O)n1-c1cc(F)c(F)c(F)c1,-5.1,-0.4,-2.2,0.5,5.3,-10.9,x,x,
COc1cc(O)c(C(CCN2CCOCC2)c2cc(OC)c(OC)c(OC)c2)c(OC)c1 (stereo not drawn),-4.4,-0.1,2.2,0.4,7.7,3.0,x,x,
COc1ccc(C(C)=O)cc1CSC(=S)N1CCSCC1,3.2,-0.6,3.1,-0.1,1.4,3.9,x,x,

# Screens from PubChem BioAssay.
